From PubChem
Most compounds without a hit are left out; they make up all but 3.6% or so of the library.
KKLEB cytotox: cytotoxicity in KKLEB CF airway cells, primary screen, cytotoxicity control for CF NF-kB inhibitor project, cell-based, uHTS, fluorescence assay plates; activity change (cytotoxicity), % at 5 µM; KKLEB CF airway cells viability, ATPlite luminescence, overnight; hits give low values; cells stimulated with P. aeruginosa culture filtrate; AID 602141, 2011; actives 0.36% (n = 360,000);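 active = corrected activity change at or below -50% at 5 µM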
HSP90 refold inh: HSP90 inhibitors, primary screen, cell lysate, luminescence | inhibition, % at 5.6 µM | actives 0.91% (n = 290,000) | Heat shock protein HSP 90 (rabbit reticulocyte lysate; luciferase refolding) | Rabbit reticulocyte lysate, luciferase refolding luminescence, 3 h;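 active = inhibition above the screen-wide mean plus 3 SD, computed separately per campaign, cut at about 16% in these data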;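 also: 0% = DMSO wells and 100% = 60 µM geldanamycin wells; inhibitors lower the luminescence because luciferase stays unfolded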
CF NFkB block: inhibitors of PAF-induced NF-kB signaling, primary screen, cell-based, GFP fluorescence, uHTS | KKLEB NF-kB-GFP reporter, GFP fluorescence overnight | inhibition, % at 5 µM | actives 0.86% (n = 360,000);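 active = at least 50% inhibition at 5 µM, scaled per plate between neutral and stimulator controls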;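 also: PAF is a Pseudomonas aeruginosa culture filtrate used as stimulus; plate controls were PAF-stimulated DMSO wells for no effect and unstimulated DMSO wells for full effect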
Mdm2 MdmX PPI: inhibitors of human Mdm2-MdmX association, primary screen, cell-based, luminescence, split luciferase, SaOS-2, uHTS. SaOS-2 split-luciferase Mdm2/MdmX complementation. actives 3% (n = 330,000). inhibition, % at 8 µM;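 active = inhibition of at least 50% at 8 µM in the primary screen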
Target sequence (O15151 whole entry, looked up): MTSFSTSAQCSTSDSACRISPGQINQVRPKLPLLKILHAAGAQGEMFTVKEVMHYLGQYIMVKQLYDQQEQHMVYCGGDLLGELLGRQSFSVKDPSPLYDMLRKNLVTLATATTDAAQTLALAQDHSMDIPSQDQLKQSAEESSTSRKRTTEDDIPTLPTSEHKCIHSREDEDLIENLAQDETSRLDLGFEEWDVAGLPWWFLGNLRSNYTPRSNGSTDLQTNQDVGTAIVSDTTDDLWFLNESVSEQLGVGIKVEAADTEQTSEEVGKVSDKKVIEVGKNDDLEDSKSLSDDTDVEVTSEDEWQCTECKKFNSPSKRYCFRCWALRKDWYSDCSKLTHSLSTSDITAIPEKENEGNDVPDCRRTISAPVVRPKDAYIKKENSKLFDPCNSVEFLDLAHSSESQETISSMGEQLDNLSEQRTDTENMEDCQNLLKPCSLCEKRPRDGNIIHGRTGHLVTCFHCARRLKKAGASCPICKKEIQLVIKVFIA
Target sequence (Q00987 whole entry, looked up): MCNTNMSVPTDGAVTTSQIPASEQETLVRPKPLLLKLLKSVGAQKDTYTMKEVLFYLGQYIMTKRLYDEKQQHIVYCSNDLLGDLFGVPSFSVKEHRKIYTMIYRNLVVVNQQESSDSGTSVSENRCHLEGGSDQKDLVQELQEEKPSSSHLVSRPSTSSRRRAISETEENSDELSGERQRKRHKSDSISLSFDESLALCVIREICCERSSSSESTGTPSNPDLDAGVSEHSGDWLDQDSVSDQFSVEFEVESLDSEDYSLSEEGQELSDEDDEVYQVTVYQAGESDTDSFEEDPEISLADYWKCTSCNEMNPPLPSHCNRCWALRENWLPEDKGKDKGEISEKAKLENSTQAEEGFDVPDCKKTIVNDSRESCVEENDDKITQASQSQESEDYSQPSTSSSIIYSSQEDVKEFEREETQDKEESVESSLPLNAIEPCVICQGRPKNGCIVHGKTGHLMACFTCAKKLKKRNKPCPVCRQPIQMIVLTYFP
Peg3 prom inh: Peg3 promoter-driven luciferase inhibitors, primary screen, cell-based, HeLa, luciferase luminescence. inhibition, % at 20 µM. actives 1.7% (n = 360,000). AID 588405, 2011. HeLa PEG-Prom luciferase reporter, overnight;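 active = inhibition of at least 50% at 20 µM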
LGR2 inh: inhibitors of bursicon-induced LGR2 CRE-luciferase signal, primary screen, cell-based, HEK293, CRE-luciferase reporter, bursicon stimulation | actives 0.35% (n = 380,000) | bursicon-stimulated, 4 h | AID 720647, 2013 | Drosophila bursicon receptor LGR2 (rickets) | inhibition, % at 9.99 µM;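 active = drop in luminescence signal, shown as inhibition above about 50% in the replicate tests, limit read from the data, passing the limit was not always enough; inconclusive = probably only some replicates passing the limit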;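 also: agonist challenge used bursicon conditioned medium at about half maximal strength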
* hit, by the source's call; ? = inconclusive; . = no result given; ! = repeats disagree.

SMILES | KKLEB cytotox | HSP90 refold inh | CF NFkB block | Mdm2 MdmX PPI | Peg3 prom inh | LGR2 inh
CCCNC(=O)C[C@H]1CC[C@H]2[C@@H](COC[C@H](O)CN2CC2CCCCC2)O1 | . | . | . | . | . | 7
CCOC(=O)c1c(N2C(=O)C=CC2=O)sc(C)c1C | 2 | -2 | 22 | 13 | 105* | .
Cc1ccc2nc(-c3ccc(NC(=O)C(C)Sc4nncs4)cc3)sc2c1 (configuration not stated) | 9 | . | -50 | -104 | -116 | 58*
O=C(Nc1ccccc1)C1=C(c2ccccc2)S(=O)(=O)CCS1(=O)=O | -83* | 1 | 85* | . | 109* | 100*
O=C(C1CC1)N1CC2(C1)[C@H](c1ccccc1)[C@@H](CO)N2CC1CCCC1 | . | . | . | . | . | -2
COc1cccc(NC(=O)C2CCCN2C(=O)Nc2cccc(F)c2)c1 (configuration not stated) | -5 | 0 | 20 | 20 | 67* | .
COc1ccc2c(=O)c(-c3ccc4c(c3)OCO4)coc2c1 | -18 | -1 | -26 | -11 | -165 | 69*
O=C1C=CC(=O)C(CNc2ccc(C(=O)OCc3ccccc3)cc2)=C1 | -20 | . | 68* | . | 72* | 9
C[C@H](CO)N1C[C@H](C)[C@H](CN(C)S(=O)(=O)c2cccs2)Oc2c(NS(=O)(=O)c3ccc(F)cc3)cccc2C1=O | . | . | . | . | . | -1
O=C(/C=C/c1ccc([N+](=O)[O-])cc1)Nc1ncc([N+](=O)[O-])s1 | -52* | 0 | 38 | . | -29 | 94*
CCN(CC)C(=S)SSC(=S)N(CC)CC | 5 | 1 | -21 | 37 | 68* | 8
COc1cc(SC#N)ccc1N=Cc1c(C)[nH]n(-c2cccc3ccccc23)c1=O | . | 16* | . | 13 | . | .
CC(=O)C12OC(C)(C)OC1CC1C3CCC4=CC(=O)C=CC4(C)C3(F)C(O)CC12C (configuration not stated) | 12 | . | 79* | . | -10 | -8
CCCCc1ccc(-c2csc(/C(C#N)=C\c3ccc(C)o3)n2)cc1 | -6 | 0 | -4 | -21 | -18 | .
CCOc1ccc(/C=C2\SC(=S)N(CCCC(=O)NCCCN3CCOCC3)C2=O)cc1 | -12 | 6 | 5 | 18 | 68* | -18
COc1ccccc1NC(=O)N(Cc1cccs1)Cc1cc2cc3c(cc2[nH]c1=O)OCO3 | -12 | -1 | 21 | 21 | 53* | -6
CNC[C@@H]1Oc2c(NC(=O)Nc3ccc(OC)cc3)cccc2C(=O)N([C@@H](C)CO)C[C@H]1C | . | . | . | . | . | -19
COc1ccc(N2C(=O)N(Cc3ccc(C)cc3)c3ccccc3S2(=O)=O)cc1 | 8 | 27* | 3 | 22 | 27 | -3
CCn1c(=N)n(CC(=O)c2ccc(Cl)c(Cl)c2)c2ccccc21 | 14 | 0 | 8 | -70 | 99* | -11
O=C(COc1coc(CN2CCc3ccccc32)cc1=O)Nc1cccc(F)c1 | -56* | . | 64* | -2 | 14 | 13
Cn1c(=O)oc2cc(S(=O)(=O)N3CCCC(C(=O)NCCN4CCOCC4)C3)ccc21 (configuration not stated) | -1 | 30* | 16 | 18 | 22 | 15
CCN1C(=O)CC(C(C)C)N(C2CCCC2)c2nc(Nc3ccc(C(=O)NC4CCN(C)CC4)cc3OC)ncc21 (configuration not stated) | -18 | . | -69 | . | 66* | .
COc1ccc(C(=O)NCCn2cc(SCC(=O)Nc3cc(C)on3)c3ccccc32)cc1OC | -4 | 4 | -2 | 18 | 13 | .
CCOC(=O)c1ccc(NC(=O)c2nc(S(=O)(=O)Cc3ccccc3)ncc2Cl)cc1 | -66* | 3 | 95* | 49 | 110* | -9
CC(C)c1ccc(NC(=O)Nc2nc(C(N)COCc3ccccc3)cs2)cc1 (configuration not stated) | -5 | . | -13 | . | 110* | -22
SMILES | KKLEB cytotox | HSP90 refold inh | CF NFkB block | Mdm2 MdmX PPI | Peg3 prom inh | LGR2 inh
CCCNC(=O)N1CC2(CN(S(=O)(=O)c3cccc(OC)c3)C2)c2c(n(C)c3cc(OC)ccc23)[C@H]1CO | . | . | . | . | . | 23
O=C(CN1CCCCC1)N1c2ccccc2Oc2ccccc21 | -2 | -1 | 17 | 19 | 3 | .
Cc1ccc(C(=O)C2C(=O)C3CCC2C3)cc1 (configuration not stated) | 13 | . | -22 | . | 38 | 63*
CCOc1ccc(-c2ccc(SCC(=O)Nc3nnc(CC)s3)nn2)cc1 | -25 | -6 | -3 | -62 | -242 | 2
CNC(CC(=O)c1ccc([N+](=O)[O-])cc1)C(Cl)(Cl)Cl (configuration not stated) | -8 | -3 | 47 | . | 101* | .
CCN(CC)CCN1c2ccccc2Sc2ccccc21 | 5 | -3 | 11 | 19 | -7 | -10
O=C(Nc1ccc(N2CCN(C(=O)c3ccccc3)CC2)cc1)c1ccc([N+](=O)[O-])o1 | -72* | -2 | 84* | . | 103* | 1
COc1ccc(NC(=O)N(C)C[C@@H]2Oc3c(NC(=O)c4cnccn4)cccc3C(=O)N([C@@H](C)CO)C[C@H]2C)cc1 | . | . | . | . | . | -19
C[C@@H]1CN([C@@H](C)CO)C(=O)c2cc(C#C[C@@H](C)O)cnc2O[C@H]1CN(C)C(=O)Cc1ccncc1 | . | . | . | . | . | -2
COc1cc(OC)c2c(-c3cccc(-c4ccc(OC(F)(F)F)cc4)c3)cc(=O)oc2c1 | 19 | . | -8 | 18 | 13 | 5
CCCCCc1ccc(OCCOCCn2c[n+](C)c3ccccc32)c(CCCCC)c1 | -43 | 4 | 38 | . | 105* | .
C[C@@H]1CCCCO[C@H](CN(C)C(=O)Nc2ccc3c(c2)OCO3)[C@H](C)CN([C@@H](C)CO)C(=O)c2cc(NS(C)(=O)=O)ccc2O1 | . | . | . | . | . | -4
C[C@H](CO)N1C[C@H](C)[C@H](CN(C)Cc2ccc(C(F)(F)F)cc2)OCCCC[C@H](C)Oc2ccc(NS(=O)(=O)c3ccc(F)cc3)cc2C1=O | . | . | . | . | . | 13
Cc1ccc(-c2csc(NC(=O)CSc3nc4ccccc4c(=O)n3CCCN(C)C)n2)cc1 | -19 | 3 | 0 | 49 | 70* | 11
Cc1cc(C(=O)COc2cccnc2[N+](=O)[O-])c(C)n1-c1ccccc1 | 0 | 2 | 9 | 49 | 73* | -19
C[C@H]1CCCCO[C@H](CN(C)S(=O)(=O)c2ccc(F)cc2)[C@@H](C)CN([C@@H](C)CO)C(=O)c2cc(NC(=O)CCC(F)(F)F)ccc2O1 | . | . | . | . | . | -7
